From PubChem
Hits are enriched below; roughly 14% of the tested compounds scored in any of these assays.
Lassa entry inh – inhibitors of Lassa virus binding or cell entry; Lassa virus pseudotype entry inhibition, cell reporter; 300,000 compounds, 1.2% hits; Potency, µM (series often up to 37.9 µM), usual class: inhibitors; calls by dose curve; tested in HEK293 cells; also: nearly all actives have a fitted effect of over 50% in size
MARV entry inh – blocks Marburg virus binding to or entry into cells; Marburg virus pseudotyped entry inhibition, cell reporter; AID 540276; 300,000 compounds, 1.8% hits; Potency, µM (titrated, usually from 37.8 µM), actives largely listed as inhibitors; calls by dose curve; tested in HEK293 cells
HCMV antiviral – inhibitors of human cytomegalovirus | HFF cells, HCMV-luciferase reporter, 72 h; active compounds read low | activity change, negative = inhibition, % at 57.5 µM | 410,000 compounds, 4.5% hits; in the data active = activity change below about -60%; inconclusive = no clear call, values can overlap the other calls; inactive = above about -39%
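Luciferase read-out from HCMV-luciferase-infected HFFs (MOI 1 PFU/cell) 72 h post infection at 37C; compounds added after 16 h cell attachment; activity normalized between buffer-only basal and Salinomycin (10uM) inhibitor controls.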
Pf growth 96h – inhibits malaria parasite growth, 96 h | P. falciparum luciferase reporter growth, 96 h | Potency, µM (top dose mostly 28.7 µM), hits mostly inhibitors | 320,000 compounds, 6.9% hits | AID 504834
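Erythrocytes infected with luciferase-expressing P. falciparum were dispensed at 2% hematocrit and 0.05% parasitemia (final), then incubated with compounds 96 hours at 37 C in 5% CO2. Luminescence after detection reagent addition reported growth.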
HCV inh – HCV inhibition | Huh7.5.1 HCVcc-Cre infection, luciferase reporter, 44 h | Potency, µM (titrated, usually from 41.8 µM), hits mostly inhibitors | 340,000 compounds, 3.4% hits | AID 651820
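Cells (1,000/well) were plated 4 h before compound, then infected with HCVcc-Cre virus (~0.5 moi). After 44 h further culture, infection was read as luciferase luminescence following a 15 min substrate incubation at room temperature.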
Pf growth 48h – P. falciparum growth inhibition at 48 hours (one generation); P. falciparum luciferase growth in erythrocytes, 48 h; Potency, µM (series often up to 28.7 µM), most hits filed as inhibitors; 310,000 compounds, 5.9% hits
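Luciferase-expressing P. falciparum in infected erythrocytes (2% hematocrit, 0.1% parasitemia final) in RPMI 1640/0.5% Albumax were exposed to compound for 48 hours at 37 C, 5% CO2; growth read as luminescence.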
Hits are given with their value; i = inactive; ? = inconclusive; nt = no result given; + = active, no number; [ ] = dose if it differs, or a comment. Unless noted, calls follow the shape of the dose curve; as a rule, active = well fitted inhibition curve with a large enough effect; inconclusive = small, poorly fitted or top-dose-only effect, or another doubt; inactive = no such curve, though single readings can be large or run the other way.

SMILES	Lassa entry inh	MARV entry inh	HCMV antiviral	Pf growth 96h	HCV inh	Pf growth 48h
COc1ccccc1N(Cc1ccccc1)S(=O)(=O)c1cccc(C(=O)Nc2cccc(C)n2)c1	nt	nt	i	?	10µM	9.3µM
NS(=O)(=O)c1ccc(Nc2cc(-c3ccc(O)c(F)c3)[nH]n2)cc1	i	nt	nt	nt	nt	nt
C=CCOC(=O)C1=C(C)OC(N)=C(C(=O)OCC)C12C(=O)N(CC(N)=O)c1ccccc12 (stereo not drawn)	i	i	i	13µM	i	i
O=[N+]([O-])c1ccccc1N=NNc1ccccc1	i	?	i	nt	?	nt
CCN1C(=O)N[C@@H](CCc2ccccc2)[C@H](C(=O)OC)[C@H]1C	nt	nt	i	nt	i[8.37 µM]	nt
O=C(Cn1nc(-c2nn(CC(=O)c3ccccc3)c3[n+]2CCCCC3)[n+]2c1CCCCC2)c1ccccc1	i	i	i	i	i	?
CCn1c(Cc2ccccc2)nnc1SCC(=O)Nc1ccccc1N1CCOCC1	i	i	i	3.3µM	i	?
Cc1ccc(CSCC(=O)N2CCN(c3ccccc3F)CC2)cc1	i	nt	i	nt	nt	nt
CCC(C)n1c(O)c(/C=N/Nc2ccccc2)c(=O)[nH]c1=S (stereo not drawn)	?	i	-80	i	i	i
COc1cc(Cl)c(C)cc1NC(=O)CCc1nc2cccnc2n1-c1ccccc1	i	i	i	nt	nt	nt
Cc1cccc(Cl)c1NC(=O)N1CCN(c2ccnc3cc(Cl)ccc23)CC1	nt	nt	-65	?	?	?
COc1ccc(OC)c(C(=O)/C=C/c2cccnc2)c1	?	?	-100	7.4µM	?	?
CCOC(=O)CN1CC(C)(C)N(CC(=O)OCC)CC1(C)C	i	i	i	nt	i	nt
COc1ccc(-n2c(=S)[nH]c3cc(C(=O)Nc4ccc(C)c(F)c4)ccc3c2=O)c(OC)c1	?	?	-76	i	11µM	i
Cc1cc2nc(C)c(-c3nc4ccccc4[nH]3)nc2cc1C	nt	nt	i	nt	nt	nt
COc1ccccc1C(C(=O)NC1CCCCC1)N(C(=O)c1csnn1)C1CC1 (stereo not drawn)	i	i	i	i	i	i
CCN1C(=NCCc2cccs2)N[C@@H](CCc2ccccc2)[C@H](C(=O)NCCc2cccs2)[C@H]1C	nt	?	nt	i	nt	1.5µM
CC(=O)N1c2ccc(S(=O)(=O)N3CCC(C(=O)NC4CCC(C)CC4)CC3)cc2CC1C (stereo not drawn)	nt	nt	i	5.2µM	i	?
Cc1cc(C(=O)CSc2cccc[n+]2[O-])c(C)n1-c1ccc(OC(F)F)cc1	nt	nt	-73	?	?	i
O=C1COc2ccc(-c3cc(-c4ccccc4)c4c(n3)-c3cc(Cl)ccc3OC4)cc2N1	i	i	i	nt	nt	nt
COc1ccc(C(=O)NC(C)c2nnc(SCc3ccc(Cl)c(Cl)c3)n2C)cc1 (stereo not drawn)	i	i	i	12µM	i	?
Cc1ccccc1C(=O)Nc1cccc(NC(=O)c2ccc(C(C)(C)C)cc2)c1	?	nt	i	nt	nt	nt
CC(C)=CCC/C(C)=C/Cc1c(O)ccc(C(=O)/C=C/c2ccc(O)cc2)c1O	?	i	i	8.3µM	25µM	?
CC12CCC(=O)C=C1CCC1C2CCC2(C)C1CCC2(O)C(=O)CO (stereo not drawn)	nt	nt	i	nt	i	nt
COc1ccc(Br)cc1/C=N/NC(=O)c1cc(Br)ccc1O	nt	nt	nt	i	nt	i
SMILES	Lassa entry inh	MARV entry inh	HCMV antiviral	Pf growth 96h	HCV inh	Pf growth 48h
COC(=O)C1=C(N)OC(C)=C(C(C)=O)C12C(=O)N(C)c1ccccc12 (stereo not drawn)	i	i	i	8.3µM	i	i
Cc1ccc(-n2cnc3scc(-c4cccs4)c3c2=O)cc1	i	i	i	i	11µM	?
CC(C)NC(=O)NC(=O)COC(=O)c1ccccc1O	i	i	i	i	i	i
COc1cccc(-c2ccccc2C2=CC(=O)CC(C)(C)C2=O)c1	nt	nt	i	nt	nt	nt
O=C(O)CCCN=Cc1c(O)c2ccccc2oc1=O	i	i	i	10µM	i	i
O=C(CNC(=O)c1cccs1)OCC(=O)c1ccc([N+](=O)[O-])cc1	i	i	-65	i	i	i
Cc1ccc(C(C)C)c(OCCNC(=S)Nc2cccc3ccccc23)c1	i	?	i	?	32µM	9.3µM
CCOC(=O)c1cc(C(=O)NN)c(C)nc1C	i	i	i	i	i	i
Cc1cccc(-n2cc(CN3CCN(c4ccccn4)CC3)c(-c3cccc(F)c3)n2)c1	nt	nt	i	?	i	?
Cc1c(Cl)sn(-c2ccc(Cl)cc2)c1=O	9.2µM	?	-101	?	2.5µM	?
COC(=O)c1ccccc1NC(=S)NC(NC(=O)c1ccccc1[N+](=O)[O-])C(Cl)(Cl)Cl (stereo not drawn)	i	i	i	7.4µM	i	i
O=C(/C=C/c1cccnc1)/C=C/c1cccnc1	nt	nt	-97	?	?	?
CCOC(=O)c1c(C)c(-c2ccccc2)n(CC(=O)Nc2cc(C)cc(C)c2)c1C	nt	i	-97	nt	nt	nt
CC(Nc1nc(N2CCCCC2)nc2ccccc12)c1ccccc1 (stereo not drawn)	?	?	i	?	?	nt
Cc1c(C(=O)N2CCCC2)oc2c1-c1nn(CC(=O)NCc3ccccc3Br)cc1CC2	i	nt	i	nt	nt	nt
COc1ccc(-c2cc(C(N)=O)nc(N3CCCCCC3)n2)cc1	i	i	i	i[5.75 µM]	i	i
COc1ccccc1-c1sc2cc3c(cc2c1C#Cc1ccccn1)OCO3	nt	nt	i	?	i	i
CSCC[C@H](NC(=O)C1CCN(S(=O)(=O)c2ccc(C)cc2)CC1)C(=O)NCC1CCCO1 (stereo partly drawn)	i	i	i	?	i	i
CC1CCCN(CCOc2ccc3ccccc3c2Br)C1 (stereo not drawn)	?	?	-83	?	11µM	?
COc1ccc(N2CCN(C(=O)CCCn3c(=O)c4cccn4c4cccnc43)CC2)cc1	nt	nt	i	i	i	12µM
COc1cccc(CNC(=O)CCn2cnc3ccccc3c2=O)c1	i	nt	i	nt	nt	nt
O=C(c1ccc(COc2ccccc2Cl)o1)N1CCCC1	i	i	i	?	i	i
COc1ccc(N2CCN(C(=O)COc3ccccc3C#N)CC2)cc1	nt	i	i	nt	nt	nt
COC(=O)C1=C(c2ccccc2OCc2ccccc2)C[C@@H]2CC[C@H]1N2C(=O)NCCc1ccc(F)cc1	nt	nt	i	?	?	10µM
Cc1ccc(F)c(S(=O)(=O)NC(=O)C2(C)CCN2C(=O)Cc2cccc3ccccc23)c1 (stereo not drawn)	nt	nt	i	nt	nt	nt
Fc1ccc(-c2cc(-c3ccccc3)nc(-n3cccn3)n2)cc1	i	?	-61	i	?	i
CN(C)S(=O)(=O)c1ccc(N2CCCC2)c(C(=O)Nc2nc(-c3ccc(F)c(F)c3)cs2)c1	i	?	i	10µM	i	?
CCc1nn2c(=O)cc(COC(=O)c3cccc(NC(=O)CCc4ccccc4)c3)nc2s1	i	nt	i	nt	nt	nt
